# The list is not random: actives were taken first. Their share in the collection is about 7.9%.
# MARV entry inh: inhibitors of Marburg virus binding or cell entry; Marburg virus pseudotyped entry inhibition, cell reporter; Potency, µM (highest dose often 37.8 µM), without a hit: at the highest dose activity change, negative = inhibition, actives largely listed as inhibitors; 300,000 tested, 1.8% active; AID 540276; calls by dose curve; tested in HEK293 cells; note: potency is the fitted concentration of half-maximal effect
# FMDV antiviral: antivirals against foot and mouth disease virus | FMDV antiviral cell-based qHTS | Potency, µM (series often up to 57.9 µM), inactives show at the highest dose activity change, negative = inhibition, actives largely listed as inhibitors | 410,000 tested, 1.2% active; calls by dose curve; tested in HEK293T cells; note: read-out not given here; potency is the fitted concentration of half-maximal effect; nearly all actives have a fitted effect of over 45% in size
# HCV inhibitor: inhibitors of hepatitis C virus infection. 340,000 tested, 3.4% active. AID 651820. Huh7.5.1 HCVcc-Cre infection, luciferase reporter, 44 h. Potency, µM (doses to about 41.8 µM), inactives show at the top dose activity change, negative = inhibition, usual class: inhibitors; active = well fitted inhibition curve with a large enough effect; inconclusive = small, poorly fitted or top-dose-only effect, or another doubt; inactive = no such curve, though single readings can be large or run the other way; note: potency is the fitted concentration of half-maximal effect
#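 1,000 cells/well; 4 h culture; + compound; + HCVcc-Cre (~0.5 moi); 44 h; luciferase substrate, RT 15 min; read 15 sec.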
# LASV entry inh: blocks Lassa virus binding to or entry into cells. Lassa virus pseudotype entry inhibition, cell reporter. Potency, µM (highest dose often 37.9 µM), inactives show at the highest dose activity change, negative = inhibition, hits mostly inhibitors. 300,000 tested, 1.2% active. AID 540256; calls by dose curve; tested in HEK293 cells; note: potency is the fitted concentration of half-maximal effect; nearly all actives have a fitted effect of over 50% in size
# HCMV antiviral: blocks human cytomegalovirus replication; activity change, negative = inhibition, % at 57.5 µM; 410,000 tested, 4.5% active; AID 1259415; HFF cells, HCMV-luciferase reporter, 72 h; hits give low values; in the data active = activity change below about -60%; inconclusive = no clear call, values can overlap the other calls; inactive = above about -39%
#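 HFF cells seeded 16 h at 37C, treated with compounds, infected with luciferase-reporter HCMV at MOI 1 PFU/cell; luciferase read at 72 h post infection, normalized to buffer-only and Salinomycin controls.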
# Numbers without * were called inactive; ? = inconclusive; . = no result given; + = active, no number; ! = not active in a repeat; [ ] = remark or other dose. % is set by controls: 0 for no effect and ±100 for the full control effect.
SMILES,MARV entry inh,FMDV antiviral,HCV inhibitor,LASV entry inh,HCMV antiviral
Cc1c(C(=O)NCc2ccc(C(C)C)cc2)sc(=O)n1Cc1ccc(S(=O)(=O)N(C)C)cc1,.,11µM*,.,.,-68*
CNC(=O)/C(C#N)=C/c1c(N2CCN(C)CC2)nc2c(C)cccn2c1=O,.,-8%,13%,.,16
CCCCC(=O)NC(c1ccccc1OC)c1ccc2cccnc2c1O (stereo not drawn),.,-16%,2.2µM*,.,+
NC(=O)CNCCC(c1ccccc1)c1ccccc1,11µM*!,-9%,-14%,-2%,-9
COc1cc(/C=N\Nc2ccc([N+](=O)[O-])cc2)ccc1OCC(=O)Nc1ccc(C)c(C)c1,-10%,-26%,-11%,-24%,-72*
CC(C)(C(=O)NCc1ccccc1)n1cc(NC(=O)c2ccc3c(c2)OCO3)cn1,.,.,.,.,52
O=S(=O)(CCSc1nc2ccccc2s1)c1nc2ccccc2s1,?,8.9µM*,?,?,-85*
CCc1nn(CC(=O)NCCCN2CCN(C)CC2)c(=O)c2cc3occc3n12,7%[46.1 µM],-8%,-5%,28%[46.1 µM],0
Cc1ccccc1NC(NC(=O)c1cccnc1)C(Cl)(Cl)Cl (stereo not drawn),-7%,-1%,-10%,0%,-10
CC1(C)Cc2c(ccc3ccccc23)C(c2cc3ccccc3oc2=O)=N1,5.8µM*,-11%,?,13µM*,-25
CCOC(=O)OC[C@H]1O[C@H](c2cc(C)cc(C)c2)C=C[C@@H]1OC(=O)OCC,2%[14.2 µM],.,.,.,.
CCN(C(=O)CCS(=O)(=O)c1cccc2nonc12)c1ccc(C)c(C)c1,?,13%,9%,-7%,-19
C=CCN=C(CC)C1=C(O)CCCC1=O,2%,6%,16%,6%,-67*
CCOC(=O)c1c(C)[nH]c(C(=O)COC(=O)c2c(CC)noc2C)c1C,-1%[46.1 µM],-20%,14µM*,?,-6
CCCCCN1C(=O)c2cc(OC)ccc2[C@@]2(C(=O)OCC)Cc3cc(OC)ccc3[C@@H]12,.,3.2µM*,.,.,-105*
Cc1[nH]n(-c2ccccc2)c(=O)c1/C=N/Nc1nncc(-c2ccccc2)n1,4.1µM*,.,0.56µM*,4.1µM*,-99*
COc1cc(NC(=O)CSc2ccc(-c3sc(C)nc3C)nn2)cc(OC)c1,.,-25%,.,-8%[46.1 µM],-35
COc1ccccc1NS(=O)(=O)c1cc(NC(=O)c2ccncc2)ccc1N1CCCC1,11µM*,43%,?,?,-36
CCCCN(CC)CCCNC(=O)Cn1nc(CC)n2c(cc3sccc32)c1=O,-1%[46.1 µM],-8%,.,.,-23
COc1cccc(CNC(=O)CCc2nnc3n(C)c(=O)c4sccc4n23)c1,5%[46.1 µM],-18%,.,16%[46.1 µM],-10
Fc1cccc(NCCc2c[nH]c3ccccc23)n1,.,38%,?,.,-3
Oc1cc2c(cc1CN1CCc3ccccc3C1)OCO2,0%[46.1 µM],-19%,10%,24%[46.1 µM],1
CC(=O)C1=C(O)C(=O)N(c2ccc(O)cc2)C1c1ccccc1Cl (stereo not drawn),?,1%,20%,22%,18
O=C(Nc1ccc2nc(SCC(=O)N3CCOCC3)sc2c1)c1cccc(Br)c1,?,25µM*,.,-18%[46.1 µM],-35
COc1ccc(N=C2S/C(=C\c3cc(C)n(C)c3C)C(=O)N2C)cc1,?,-14%,11µM*,4.5µM*,-8
SMILES,MARV entry inh,FMDV antiviral,HCV inhibitor,LASV entry inh,HCMV antiviral
CCCCCCCCCCCCCCCC(=O)O[C@H](CC(=O)O)C[N+](C)(C)C,-27%,-19%,.,.,.
C[C@@H]1C[C@H](Nc2ccccc2)c2ccccc2N1C(=O)c1cccnc1,10µM*,?,?,?,-20
O=C(CSc1nnc(-c2c[nH]c3ccccc23)o1)NCC1CCCO1 (stereo not drawn),-5%,-15%,-9%,3%,65
CCOC(=O)[C@]12Cc3cc(C)ccc3[C@H]1N(Cc1ccccc1)C(=O)c1cc(OC)ccc12,.,?,.,.,-35
NC(=S)N/N=C/c1ncc(C(F)(F)F)cc1Cl,?,-16%,5.6µM*,?,.
CCN1C=C(Cc2cccs2)C2=C(C1)C(c1cccs1)C(C#N)=C(N)O2 (stereo not drawn),?,20µM*,?,-24%,-36
Cc1cc(-c2cc(NC(=O)Cc3c[nH]c4ccccc34)ccc2N(C)c2cccnc2)ccc1F,.,.,.,.,-37
Cc1ccc(S(=O)(=O)CCC(=O)N2CCN(c3nc4c(C)c(Cl)ccc4s3)CC2)cc1,.,?,.,16%[46.1 µM],-1
CSc1ccc(C(=S)N2CCN(Cc3ccccc3)CC2)cc1,-5%,-11%,-4%,16µM*,-20
COc1cccc(/C=N/Nc2cc(-n3nc(C)cc3-c3ccccc3)ncn2)c1O,?,?,5.6µM*,?,-96*
COc1cccc(CN(C)C(=O)c2cccc(S(=O)(=O)N3CCN(c4ccccc4)CC3)c2)c1OC,0%,18µM*,7.1µM*,.,-70*
Cc1ccc2c(c1)C(=O)C(=O)N2CCOc1ccccc1,?,13%,?,?,-73*
COc1ccc(N2CCN(Cc3nc4sc(C)c(C)c4c(=O)[nH]3)CC2)cc1,4%,-2%,10%,-13%,98
COCCNC(=O)C1(C)CCN(C(=O)c2cc(-c3cccs3)oc2C)C1 (stereo not drawn),.,.,.,.,-21
Cc1ccc(C(=O)CCS(=O)(=O)c2ccc(Br)cc2)cc1,15%[46.1 µM],11%,10%,?,32
O=C(CSCc1ccc(F)cc1)N1CCN(c2ccc(Cl)cc2)CC1,.,?,.,-10%[46.1 µM],?
CCCC(=O)NC(c1ccccc1Cl)c1c(O)ccc2ccccc12 (stereo not drawn),-8%,?,-22%,?,-16
COC(=O)c1ccc(NC(=O)CN2CCCN(Cc3ccc(Cl)cc3)S2(=O)=O)cc1,.,-21%,.,0%[46.1 µM],11
COc1ccc(-c2csc(N(Cc3ccco3)C(=O)c3cccs3)n2)cc1,.,-22%,?,.,1
CCOC(=O)/C=C(\C)Sc1cc(O)c2ccccc2c1O,.,28µM*,?,.,-100*
C=CCn1cc(/C=N\NC(=O)c2cc3c(ccc4ccccc43)o2)c2ccccc21,-22%,-4%,10µM*,-27%,-23
CCOC(=O)c1c2c(n(Cc3ccccc3)c1C)C(=O)C(=O)c1ccccc1-2,5.6µM*,20µM*,?,?,0
Cc1cccc(Nc2nc(N)c([N+](=O)[O-])c(N3CCCC(C)C3)n2)c1 (stereo not drawn),?,22µM*,?,?,-77*
O=C(/C=C/c1ccccc1)N1CC2ON=C(c3c(F)cccc3Cl)C2C1 (stereo not drawn),.,.,.,.,-8

# Source: PubChem BioAssay
